# Test results reported in PubChem BioAssay (NCATS).
# Where “and” joins values, the source holds several entries; their conditions need not be identical. Equal values may be shown once. Results filed as inconclusive are left out. Entries that show only a call come without a potency. Where a structure was tested more than once in an assay, its records may differ in their call. Calls of active or inactive are those of the source. Unless noted, calls come from the whole dose curve; as a rule, active = well fitted curve in the direction sought with a large enough effect; inconclusive = small, poorly fitted or top-dose-only effect, or another doubt; inactive = no such curve, though single readings can be large; an effect the other way counts as inactive or inconclusive. Non-standard residues stand in square brackets, D forms with d. Residues, ends and D or L forms follow the SMILES beside them. Peptide text beside a SMILES is read from it. *: point of attachment. Sta = CC(C)C[C@H](N)[C@@H](O)CC(=O)O; Isovaleryl = CC(C)CC(=O)*
# How the values were obtained:
# [1] = target: Glucocorticoid receptor (Homo sapiens) (UniProt P04150); test: qHTS assay for small molecule antagonists of glucocorticoid receptor signaling (AID 588533; active = well fitted inhibition curve with a large enough effect in the signal ratio, with a control signal flat, not every such curve was filed as active; the % refers to the signal ratio;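 note: cells stimulated with 2 nM dexamethasone as agonist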)
# Outline: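 Antagonist-mode qHTS: compound titrations added to GRE-bla HeLa cells, then dexamethasone 2 nM final; 18 h, 37 C. CCF4 FRET fluorescence normalized to dexamethasone and DMSO; IC50 from Hill fit.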
# [2] = qHTS assay for small molecule antagonists of peroxisome proliferator-activated receptor delta signaling (AID 588535); settings: HEK293T PPARd-UAS-bla, beta-lactamase FRET ratio, 18 h; 460 nm channel;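 note: cells co-treated with a PPAR-delta agonist as stimulator during compound exposure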
# Outline: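 Compounds tested in titration on PPAR-delta-UAS-bla HEK293T cells grown in charcoal/dextran-stripped serum (2%); beta-lactamase activity read via CCF4 emission at 460 and 530 nm.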
# [3] = target: Vitamin D3 receptor (Homo sapiens) (UniProt P11473); test: qHTS assay for small molecule antagonists of vitamin D receptor signaling (AID 588541; calls by dose curve;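 note: receptor activated by calcitriol during compound treatment; series mostly up to about 77 µM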)
# Outline: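 VDR-UAS-bla HEK293T cells (2000/well, 2% charcoal-stripped FBS) were treated with titrated compounds plus 1-alpha,25-dihydroxyvitamin D3 (50 nM or 3 nM final) for 16 h at 37 C. CCF4 beta-lactamase fluorescence was read; Hill fits gave IC50.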
# [4] = target: Vitamin D3 receptor (Homo sapiens) (UniProt P11473); test: qHTS assay for small molecule agonists of vitamin D receptor signaling (AID 588543; calls by dose curve)
# Outline: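 β-lactamase reporter, VDR-UAS-bla HEK293T, agonist mode. Cells plated 5 h at 37 °C, compound titration 16 h at 37 °C, CCF4 dye 2 h RT, ratio 460/530 nm. Hill fit → EC50, efficacy vs 50 nM 1α,25-(OH)2D3.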
# [5] = qHTS assay for small molecule agonists of retinoid X receptor alpha signaling (AID 588544; calls by dose curve); settings: HEK293T RXRa-UAS-bla, beta-lactamase reporter, 18 h; 530 nm emission
# [6] = target: Retinoic acid receptor RXR-alpha (Homo sapiens) (UniProt P19793); test: as above
# [7] = target: Thyroid hormone receptor beta (Homo sapiens) (UniProt P10828); test: qHTS assay for small molecule agonists of thyroid hormone receptor beta signaling (AID 588545; calls by dose curve)
# Outline: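 TR-UAS-bla-GripTite HEK 293 cells in medium with 2% charcoal/dextran FBS, 0.1 mM NEAA and 1 mM sodium pyruvate were treated with titrated compounds for 18 hrs at 37 C. Beta-lactamase reporter was read with CCF4 dye (ex 405, em 460/530 nm); EC50 from Hill fits.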
# [8] = qHTS assay for small molecule antagonists of retinoid X receptor alpha signaling (AID 588546; active = well fitted inhibition curve with a large enough effect in the signal ratio, with a control signal flat, not every such curve was filed as active; the % refers to the signal ratio;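 note: cells stimulated with 9-cis-retinoic acid as agonist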); settings: HEK293T RXRa-UAS-bla, beta-lactamase ratio, antagonist mode; measured here: W530 green channel, cytotoxicity proxy
# Outline: (§1)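 Beta-lactamase reporter inhibition, read as CCF4 fluorescence ratio (ex 405, em 460/530 nm) after 2 h at RT. HEK293T UAS-bla cells, 2500/well, were stimulated with 9-cis-RA at 500 or 100 nM final alongside test compound for 18 h at 37 C.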
# [9] = target: Retinoic acid receptor RXR-alpha (Homo sapiens) (UniProt P19793); test: as above; settings: HEK293T RXRa-UAS-bla, beta-lactamase ratio, antagonist mode
# Outline: as §1
# [10] = target: Thyroid hormone receptor beta (Homo sapiens) (UniProt P10828); test: qHTS assay for small molecule antagonists of thyroid hormone receptor beta signaling (AID 588547; active = well fitted inhibition curve with a large enough effect in the signal ratio, with a control signal flat, not every such curve was filed as active; the % refers to the signal ratio;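 note: cells stimulated with 0.4 nM T3 agonist during compound exposure; series mostly up to about 77 µM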); settings: TR-UAS-bla HEK293, beta-lactamase ratio, antagonist mode, 18 h
# Outline: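 TR-UAS-bla GripTite HEK293 cells in 2% charcoal/dextran FBS medium were preincubated 4 h at 37 C, given compound (0.59 nM to 92 uM) plus 0.4 nM T3 (final) for 18 h, then CCF4 for 2 h at RT; Hill fit gave IC50.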
# [11] = target: Voltage-gated inwardly rectifying potassium channel KCNH2 (Homo sapiens) (UniProt Q12809); test: qHTS Assay for Small Molecule Inhibitors of the Human hERG Channel Activity (AID 588834);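 note: lower thallium flux fluorescence means stronger hERG block; nearly all actives have a fitted effect of over 50% in size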; note: potency is the fitted concentration of half-maximal effect
# Outline: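 Thallium-flux (FluxOR) read-out on FDSS: fluorescence read 10 s before and 2 min after stimulation buffer. hERG-BacMam-transduced U2OS cells, compound exposure about 10 min. AC50 by standard Hill equation.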
# [12] = target: Luciferin 4-monooxygenase (Photinus pyralis) (UniProt P08659); test: Biochemical firefly luciferase enzyme assay for NPC (AID 624030);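 note: purified P. pyralis luciferase at 10 nM with luciferin and ATP substrate; series mostly up to about 59 µM; nearly all actives have a fitted effect of over 70% in size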
# Outline: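 Counter-screen for direct inhibition of the luciferase enzyme by approved-drug library compounds, run at 10 nM enzyme in 50 mM Tris acetate (final). Luminescence was read within 5 min of enzyme-buffer addition and normalized to PTC124 versus DMSO (0%).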
# [13] = S16 Schwann cell viability assay (CellTiter-Glo assay) (AID 624031);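 note: native untransfected S16 rat Schwann cells; cellular ATP luminescence as a viability measure; series mostly up to about 58 µM; nearly all actives have a fitted effect of over 70% in size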
# Outline: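 Concentration-effect curves come from CellTiter-Glo luminescence of S16 rat Schwann cells after 24 h compound exposure. Each reading was normalized to DMSO wells (0%) and wells without cells, and curves were ranked by r2 and response magnitude.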
# [14] = S16 Schwann cell PMP22 intronic element firefly luciferase assay (AID 624032); note: series mostly up to about 58 µM; nearly all actives have a fitted effect of over 30% in size
# Outline: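 Rat S16 Schwann cells stably carrying a PMP22 intronic element-driven Fluc reporter were seeded overnight, then exposed to compounds for 24 h at 37 °C. Luminescence was normalized to PTC124 (positive control) and DMSO (0% activity).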
# [15] = S16 Schwann cell PMP22 intronic element beta-lactamase assay (AID 624044; calls by dose curve; note: nearly all actives have a fitted effect of over 15% in size; note: potency is the fitted concentration of half-maximal effect)
# Outline: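 Beta-lactamase reporter under a PMP22 intronic regulatory element in stable S16 rat Schwann cells; 24 h compound exposure. 460 nm blue signal normalized between DMSO (0%) and potassium clavulanate, with 535 nm FRET tracking viability; curves classed by r2 and response.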
# [16] = target: Peroxisome proliferator-activated receptor gamma (Homo sapiens) (UniProt P37231); test: qHTS assay for small molecule agonists of peroxisome proliferator-activated receptor gamma signaling (AID 588536; active = well fitted curve in the direction sought with a large enough effect in the signal ratio, with a control signal flat, not every such curve was filed as active; the % refers to the signal ratio)
# Outline: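 Compound treatment: 16 h, 37 C, HEK293 GeneBLAzer cells. Detection: CCF4, 2 h RT. Values: Hill-fit EC50, efficacy as % of 2 uM rosiglitazone.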
# [17] = target: Peroxisome proliferator-activated receptor gamma (Homo sapiens) (UniProt P37231); test: qHTS assay for small molecule antagonists of peroxisome proliferator-activated receptor gamma signaling (AID 588537; active = well fitted inhibition curve with a large enough effect in the signal ratio, with a control signal flat, not every such curve was filed as active; the % refers to the signal ratio;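 note: reporter cells co-stimulated with 50 nM rosiglitazone agonist during compound treatment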)
# Outline: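 HEK293 cells, PPAR-gamma-UAS-bla, 3000/well. Pre-incubation 6-6.5 h, 37 C. Compound titration with rosiglitazone 50 nM final, 16 h. CCF4 dye, 2 h RT, dual-emission fluorescence.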
# [18] = target: Glutaminase kidney isoform, mitochondrial (Homo sapiens) (UniProt O94925); test: qHTS for Inhibitors of Glutaminase (GLS): LOPAC Validation (AID 624146);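 note: glutamate product detected by oxidase and peroxidase coupled Amplex red fluorescence gain; series mostly up to about 46 µM; nearly all actives have a fitted effect of over 60% in size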
# Outline: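 Read-out is an Amplex red fluorescence increase coupled through glutamate oxidase and HRP, measured before and after 30 min room-temperature incubation. hKGA is in 45 mM KH2PO4 (pH 8.2) with 0.02% Tween-20; glutamine added as 1mM solution.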
# [19] = qHTS of Trypanosoma Brucei Inhibitors: LOPAC Validation (AID 624147)
# Outline: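 Assay buffer: 50 mM TEA pH 7.2, 100 mM KCl, 10 mM MgCl2, 0.05% BSA, 0.01% Tween-20. Pyruvate kinase from T. brucei plus substrate met compound, then ADP (130 uM final). Luminescence was read post 45 min RT.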
# [20] = target: Glucagon-like peptide 1 receptor (Homo sapiens) (UniProt P43220); test: qHTS of GLP-1 Receptor Agonists: LOPAC Validation (AID 624148);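 note: higher luminescence signal means agonism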
# Outline: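 HEK293 cells stably co-expressing a cAMP-responsive luciferase reporter and a hypersensitive GLP-1R were plated 12 h at 37 °C and exposed to compounds for 4-6 hr at 37 °C, 5% CO2. Luminescence was read 12 min after adding detection reagent.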
# Chain of Glucocorticoid receptor (Homo sapiens) (P04150 whole entry, looked up): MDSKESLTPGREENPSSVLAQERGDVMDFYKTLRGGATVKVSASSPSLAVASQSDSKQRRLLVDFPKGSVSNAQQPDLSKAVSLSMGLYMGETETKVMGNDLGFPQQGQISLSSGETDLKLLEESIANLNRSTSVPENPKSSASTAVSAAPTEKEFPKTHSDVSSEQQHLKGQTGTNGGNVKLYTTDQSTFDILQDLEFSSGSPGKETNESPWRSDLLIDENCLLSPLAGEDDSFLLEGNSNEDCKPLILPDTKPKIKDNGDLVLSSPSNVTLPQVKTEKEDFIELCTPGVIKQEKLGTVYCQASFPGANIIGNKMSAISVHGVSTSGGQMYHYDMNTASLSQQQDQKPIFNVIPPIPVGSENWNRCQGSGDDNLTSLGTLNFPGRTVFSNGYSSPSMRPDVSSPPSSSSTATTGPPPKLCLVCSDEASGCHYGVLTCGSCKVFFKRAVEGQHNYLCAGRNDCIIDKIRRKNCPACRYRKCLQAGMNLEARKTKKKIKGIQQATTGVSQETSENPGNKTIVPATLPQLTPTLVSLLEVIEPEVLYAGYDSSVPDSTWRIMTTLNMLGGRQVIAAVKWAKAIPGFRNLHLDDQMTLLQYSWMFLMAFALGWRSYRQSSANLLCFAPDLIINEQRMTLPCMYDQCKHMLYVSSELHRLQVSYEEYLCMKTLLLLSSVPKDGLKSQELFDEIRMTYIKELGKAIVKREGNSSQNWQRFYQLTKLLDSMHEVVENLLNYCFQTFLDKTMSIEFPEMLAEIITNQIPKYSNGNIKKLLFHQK
# Chain of Peroxisome proliferator-activated receptor gamma (Homo sapiens) (P37231 whole entry, looked up): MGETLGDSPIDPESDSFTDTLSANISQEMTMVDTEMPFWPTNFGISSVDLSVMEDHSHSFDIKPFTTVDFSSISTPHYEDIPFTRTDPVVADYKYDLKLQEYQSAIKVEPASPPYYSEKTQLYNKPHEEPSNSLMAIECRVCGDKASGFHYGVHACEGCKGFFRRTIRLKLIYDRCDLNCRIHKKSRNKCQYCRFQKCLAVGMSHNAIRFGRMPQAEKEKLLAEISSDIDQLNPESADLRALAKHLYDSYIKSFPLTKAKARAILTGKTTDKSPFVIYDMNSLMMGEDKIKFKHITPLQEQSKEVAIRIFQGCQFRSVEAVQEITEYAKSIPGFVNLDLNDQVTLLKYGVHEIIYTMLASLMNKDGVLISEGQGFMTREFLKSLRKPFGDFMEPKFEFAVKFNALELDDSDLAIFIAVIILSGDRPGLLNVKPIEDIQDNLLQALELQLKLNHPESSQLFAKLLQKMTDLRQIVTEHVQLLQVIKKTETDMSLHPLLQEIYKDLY
# Chain of Retinoic acid receptor RXR-alpha (Homo sapiens) (P19793 whole entry, looked up): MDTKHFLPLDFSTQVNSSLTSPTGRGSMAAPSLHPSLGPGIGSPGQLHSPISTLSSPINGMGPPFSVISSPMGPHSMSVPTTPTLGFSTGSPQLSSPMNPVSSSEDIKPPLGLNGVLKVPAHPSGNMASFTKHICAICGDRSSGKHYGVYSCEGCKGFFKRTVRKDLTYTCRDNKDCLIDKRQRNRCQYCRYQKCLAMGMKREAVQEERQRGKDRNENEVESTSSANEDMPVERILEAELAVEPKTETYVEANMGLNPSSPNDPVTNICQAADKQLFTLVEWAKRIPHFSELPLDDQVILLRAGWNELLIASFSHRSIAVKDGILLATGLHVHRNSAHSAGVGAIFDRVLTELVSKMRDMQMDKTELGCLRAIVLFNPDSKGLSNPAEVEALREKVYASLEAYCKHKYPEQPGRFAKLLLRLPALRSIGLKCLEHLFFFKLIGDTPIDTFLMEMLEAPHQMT
# Chain of Vitamin D3 receptor (Homo sapiens) (P11473 whole entry, looked up): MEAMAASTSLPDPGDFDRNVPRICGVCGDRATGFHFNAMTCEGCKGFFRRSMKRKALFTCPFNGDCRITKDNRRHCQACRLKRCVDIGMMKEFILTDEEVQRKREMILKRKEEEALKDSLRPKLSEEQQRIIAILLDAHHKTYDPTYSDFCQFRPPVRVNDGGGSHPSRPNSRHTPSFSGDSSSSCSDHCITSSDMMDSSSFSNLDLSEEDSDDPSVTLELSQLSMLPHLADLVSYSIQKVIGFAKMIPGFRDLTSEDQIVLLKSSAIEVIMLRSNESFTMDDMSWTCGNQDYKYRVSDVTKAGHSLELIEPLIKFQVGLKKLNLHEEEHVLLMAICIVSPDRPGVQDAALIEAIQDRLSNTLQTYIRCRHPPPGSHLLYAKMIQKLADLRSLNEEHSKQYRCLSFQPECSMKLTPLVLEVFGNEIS
# Chain of Thyroid hormone receptor beta (Homo sapiens) (P10828 whole entry, looked up): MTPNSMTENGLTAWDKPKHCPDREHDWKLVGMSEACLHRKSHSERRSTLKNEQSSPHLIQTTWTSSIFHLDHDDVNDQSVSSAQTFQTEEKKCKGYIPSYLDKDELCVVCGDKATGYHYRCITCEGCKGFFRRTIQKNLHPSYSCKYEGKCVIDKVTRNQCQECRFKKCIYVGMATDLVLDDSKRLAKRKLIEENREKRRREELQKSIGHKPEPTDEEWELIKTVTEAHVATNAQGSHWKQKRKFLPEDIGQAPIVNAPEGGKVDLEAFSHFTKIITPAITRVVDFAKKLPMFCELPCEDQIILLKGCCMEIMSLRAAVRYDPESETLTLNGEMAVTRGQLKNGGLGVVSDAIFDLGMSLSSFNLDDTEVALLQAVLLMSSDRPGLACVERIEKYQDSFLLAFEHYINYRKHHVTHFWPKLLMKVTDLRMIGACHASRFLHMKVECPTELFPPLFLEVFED
# Chain of Voltage-gated inwardly rectifying potassium channel KCNH2 (Homo sapiens) (Q12809 whole entry, looked up): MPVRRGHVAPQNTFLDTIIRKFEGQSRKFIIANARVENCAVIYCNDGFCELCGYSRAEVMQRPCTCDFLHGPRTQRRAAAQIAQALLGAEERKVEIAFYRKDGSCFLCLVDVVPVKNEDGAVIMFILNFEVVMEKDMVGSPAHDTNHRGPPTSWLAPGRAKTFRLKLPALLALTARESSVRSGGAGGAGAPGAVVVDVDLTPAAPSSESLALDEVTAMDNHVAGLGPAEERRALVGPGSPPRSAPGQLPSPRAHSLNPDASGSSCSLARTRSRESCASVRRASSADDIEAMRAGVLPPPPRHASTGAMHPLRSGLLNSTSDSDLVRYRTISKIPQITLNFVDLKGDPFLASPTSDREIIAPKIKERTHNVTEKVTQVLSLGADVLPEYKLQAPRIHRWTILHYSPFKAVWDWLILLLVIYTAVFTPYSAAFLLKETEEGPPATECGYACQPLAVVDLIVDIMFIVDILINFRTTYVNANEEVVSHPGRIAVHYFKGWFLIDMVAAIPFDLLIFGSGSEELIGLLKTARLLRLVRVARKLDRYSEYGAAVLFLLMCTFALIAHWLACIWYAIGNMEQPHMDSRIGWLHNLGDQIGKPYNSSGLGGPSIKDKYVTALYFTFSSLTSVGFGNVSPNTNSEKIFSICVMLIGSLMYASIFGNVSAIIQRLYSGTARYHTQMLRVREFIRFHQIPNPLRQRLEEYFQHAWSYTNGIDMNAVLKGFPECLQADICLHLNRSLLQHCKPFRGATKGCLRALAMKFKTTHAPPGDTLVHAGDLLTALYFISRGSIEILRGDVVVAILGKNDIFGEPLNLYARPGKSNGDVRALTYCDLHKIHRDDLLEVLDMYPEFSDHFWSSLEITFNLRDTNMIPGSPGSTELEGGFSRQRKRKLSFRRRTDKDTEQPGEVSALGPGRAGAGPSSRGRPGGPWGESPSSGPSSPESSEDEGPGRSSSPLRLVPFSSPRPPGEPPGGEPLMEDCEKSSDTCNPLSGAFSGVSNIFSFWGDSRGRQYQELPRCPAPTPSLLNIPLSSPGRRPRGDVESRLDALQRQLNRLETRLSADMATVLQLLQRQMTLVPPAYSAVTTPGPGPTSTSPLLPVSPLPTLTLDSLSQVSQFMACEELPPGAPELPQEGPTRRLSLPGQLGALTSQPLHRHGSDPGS
# Chain of Luciferin 4-monooxygenase (Photinus pyralis) (P08659 whole entry, looked up): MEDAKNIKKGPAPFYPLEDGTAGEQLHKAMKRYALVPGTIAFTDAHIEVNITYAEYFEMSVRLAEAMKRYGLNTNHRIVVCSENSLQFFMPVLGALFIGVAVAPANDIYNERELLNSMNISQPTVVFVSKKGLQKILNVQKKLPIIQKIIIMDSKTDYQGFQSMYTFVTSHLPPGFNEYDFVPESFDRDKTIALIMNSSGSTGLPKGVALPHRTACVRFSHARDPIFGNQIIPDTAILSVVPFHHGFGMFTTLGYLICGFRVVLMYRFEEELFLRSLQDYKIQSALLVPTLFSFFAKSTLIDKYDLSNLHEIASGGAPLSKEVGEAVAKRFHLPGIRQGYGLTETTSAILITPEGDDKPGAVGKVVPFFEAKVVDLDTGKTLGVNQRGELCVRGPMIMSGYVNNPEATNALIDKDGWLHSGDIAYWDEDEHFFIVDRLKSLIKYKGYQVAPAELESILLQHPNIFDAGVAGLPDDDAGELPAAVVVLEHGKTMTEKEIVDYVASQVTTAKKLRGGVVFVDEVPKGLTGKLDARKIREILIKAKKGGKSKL
# Chain of Glutaminase kidney isoform, mitochondrial (Homo sapiens) (O94925 whole entry, looked up, canonical isoform): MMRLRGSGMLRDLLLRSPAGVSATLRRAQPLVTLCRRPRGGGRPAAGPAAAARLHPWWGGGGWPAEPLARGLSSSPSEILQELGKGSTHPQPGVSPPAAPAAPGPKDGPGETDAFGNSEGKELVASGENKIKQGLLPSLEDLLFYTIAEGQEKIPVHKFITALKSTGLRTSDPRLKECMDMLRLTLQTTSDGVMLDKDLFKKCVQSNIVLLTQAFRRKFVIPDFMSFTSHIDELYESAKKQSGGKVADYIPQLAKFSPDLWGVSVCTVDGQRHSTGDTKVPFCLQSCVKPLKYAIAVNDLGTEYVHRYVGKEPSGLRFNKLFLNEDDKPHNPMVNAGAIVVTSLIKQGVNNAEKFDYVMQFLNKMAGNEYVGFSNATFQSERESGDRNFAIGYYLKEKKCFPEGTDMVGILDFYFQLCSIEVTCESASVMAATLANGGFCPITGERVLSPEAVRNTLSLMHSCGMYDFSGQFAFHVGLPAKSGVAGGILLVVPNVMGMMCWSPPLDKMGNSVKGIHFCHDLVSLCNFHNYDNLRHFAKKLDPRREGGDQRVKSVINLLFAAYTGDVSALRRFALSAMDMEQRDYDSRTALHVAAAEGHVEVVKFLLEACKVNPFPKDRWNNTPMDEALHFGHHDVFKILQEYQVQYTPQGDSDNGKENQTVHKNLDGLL
smiles,measurement,setting,value
CCc1nc(N)nc(N)c1-c1ccc(Cl)cc1,outcome,[1],inactive
same,max response,[2],-4.91%
same,outcome,[3],inactive
same,outcome,[4],inactive
same,max response,[5],19.5% and 21%
same,outcome,[6],inactive
same,outcome,[7],inactive
same,max response,[8],8.81%
same,max response,[9],-13% (inactive)
same,activity change % (negative = inhibition),[10],6.74% (inactive) and -7.45% (inactive)
same,Potency,[11],39.8 µM (active) and inactive
same,Potency,[12],inactive
same,Potency,[13],inactive
same,Potency,[14],inactive
same,Potency,[15],9.99 µM (active)
CS(=O)(=O)OCCCCOS(C)(=O)=O,max response,[2],-16.8% and 23.8% and -11.6%
same,outcome,[16],inactive
same,Potency,[17],inactive
same,outcome,[3],inactive
same,outcome,[4],inactive
same,max response,[5],-9.47% and 11.7%
same,outcome,[6],inactive
same,max response,[8],2.17% and -2.42%
same,max response,[9],8.02% (inactive) and 2.56% (inactive)
same,Potency,[11],inactive
same,Potency,[12],inactive
same,Potency,[13],inactive
same,Potency,[14],inactive
same,Potency,[15],inactive
CNC[C@H](O)c1ccc(O)c(O)c1,outcome,[16],inactive
same,Potency,[17],inactive
same,outcome,[3],inactive
same,outcome,[4],inactive
same,max response,[5],-11.1%
same,outcome,[6],inactive
same,outcome,[7],inactive
same,max response,[8],-9.39%
same,max response,[9],-4.11% (inactive)
same,Potency,[11],inactive
same,Potency,[12],inactive
same,Potency,[13],inactive
same,Potency,[14],inactive
same,Potency,[18],inactive
same,Potency,[19],inactive
Nc1ccc(S(N)(=O)=O)cc1,outcome,[1],inactive
same,max response,[5],-11.9%
same,outcome,[6],inactive
same,outcome,[7],inactive
same,max response,[8],-7.58%
same,max response,[9],9.55% (inactive)
same,activity change % (negative = inhibition),[10],-5.21% (inactive)
same,Potency,[12],inactive
same,Potency,[13],inactive
same,Potency,[14],inactive
same,Potency,[15],inactive
Clc1ccc(C(Cn2ccnc2)OCc2c(Cl)cccc2Cl)c(Cl)c1 (stereo not drawn),Potency,[11],7.94 µM (active)
CN1CCC(=C2c3ccccc3CCc3sccc32)CC1,Potency,[11],10 µM (active)
same,Potency,[12],inactive
Cc1ccc(S(=O)(=O)NC(=O)NN2CC3CCCC3C2)cc1 (stereo not drawn),Potency,[11],inactive
CC(C)CC(=O)N[C@H](C(=O)N[C@H](C(=O)N[C@@H](CC(C)C)[C@@H](O)CC(=O)N[C@@H](C)C(=O)N[C@@H](CC(C)C)[C@@H](O)CC(=O)O)C(C)C)C(C)C (Isovaleryl-VV[Sta]A[Sta]-OH),Potency,[11],inactive
O=c1c(O)c(-c2ccc(O)cc2O)oc2cc(O)cc(O)c12,outcome,[1],inactive
same,outcome,[16],inactive
same,Potency,[17],inactive
same,outcome,[3],inactive
same,outcome,[4],inactive
same,outcome,[7],inactive
same,Potency,[11],3.16 µM (active)
same,Potency,[19],inactive
same,outcome,[20],inactive
COC(=O)[C@H](Cc1ccccc1)NC(=O)[C@@H](N)CC(=O)O (H-Asp-Phe-OMe),outcome,[1],inactive
same,max response,[2],-1.9% and 6.72%
same,outcome,[16],inactive
same,Potency,[17],inactive
same,max response,[5],3.6% and 1.05%
same,outcome,[6],inactive
same,outcome,[7],inactive
same,max response,[8],2.63% and 8.92%
same,max response,[9],1.69% (inactive) and -7.67% (inactive)
same,activity change % (negative = inhibition),[10],6.56% (inactive) and 1.22% (inactive)
same,Potency,[11],inactive
same,Potency,[12],inactive
same,Potency,[13],inactive
same,Potency,[14],inactive
